# According to PubChem BioAssay AID1851 (National Center for Advancing Translational Sciences (NCATS), 2009):
# The whole screen tested about 16,000 compounds, of which about 4,000 (25%) were called active. About 26% were inconclusive and are not listed. Not all results are given here. Values without a mark were called inactive. Calls follow the shape of the dose curve; as a rule, active = well fitted curve in the direction sought with a large enough effect; inconclusive = small, poorly fitted or top-dose-only effect, or effect the other way; inactive = no such curve, though single readings can be large or run the other way.
# Biological target: Cytochrome P450 2C9 (Homo sapiens) (UniProt P11712)
# Assay: Cytochrome panel assay with activity outcomes
# Conditions: recombinant CYP, pro-luciferin dealkylation, luminescence, p450-cyp2c9; series mostly up to 57.1 µM; activity, negative = inhibition: at the top concentration
# % is scaled to controls: 0 for no effect and ±100 for the full control effect.
# Sequence of Cytochrome P450 2C9 (Homo sapiens) (P11712 whole entry, looked up): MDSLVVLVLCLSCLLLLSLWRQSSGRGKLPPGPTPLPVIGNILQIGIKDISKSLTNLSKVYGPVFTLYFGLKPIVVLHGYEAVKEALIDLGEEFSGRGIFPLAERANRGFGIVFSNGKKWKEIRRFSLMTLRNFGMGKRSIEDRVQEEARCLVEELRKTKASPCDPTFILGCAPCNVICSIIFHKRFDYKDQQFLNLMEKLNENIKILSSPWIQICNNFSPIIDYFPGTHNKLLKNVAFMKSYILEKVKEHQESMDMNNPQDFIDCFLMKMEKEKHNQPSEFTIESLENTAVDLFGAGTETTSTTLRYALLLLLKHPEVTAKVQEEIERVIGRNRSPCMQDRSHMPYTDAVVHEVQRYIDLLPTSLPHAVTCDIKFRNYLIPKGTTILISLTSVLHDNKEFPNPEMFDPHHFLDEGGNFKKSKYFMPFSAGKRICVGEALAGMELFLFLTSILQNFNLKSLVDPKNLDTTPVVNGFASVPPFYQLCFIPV
Compound,"activity, negative = inhibition",AC50
CC1(C)Cc2ccccc2C(NNC(=O)c2ccncc2)=N1,-14.2%,–
CC(C)(C)C(=O)Nc1ccnc(-c2cccnc2)n1,–,3.16 µM (active)
O=C(Cn1cccc1)NC1CCCCCC1,-26.8%,–
C=CCNC(=O)/C(=C\C=C\c1ccccc1)NC(=O)c1ccc(OCCCC)cc1,–,12.6 µM (active)
O=C(N/N=C/c1cccc(OC2CSC2)c1)c1ccccc1O,-11.2%,–
Cc1ccc(CS(=O)(=O)CCC(=O)NCCCOC(C)C)cc1,-10.3%,–
COc1ccc2[nH]cc(CCNc3cc(-c4cccnc4)ncn3)c2c1,-3.3% [at 2.29 µM],–
O=C1C[C@H]2C(=O)[C@@H]1[C@@H](C(=O)O)[C@H]2C(=O)O,19.5% [at 11.4 µM],–
O=C(CSc1n[nH]c(-c2ccccc2O)n1)N1CCCc2ccccc21,–,1.12 µM (active)
CC(C)(C)c1ccc(OCC(=O)NNC(=O)Cc2cccs2)cc1,28.7%,–
Cc1ccc(N=Nc2c(=O)[nH]n3c(C)cc(C)nc23)cc1,-17%,–
Cc1cccc(CNc2ncncc2-c2ccc(C(=O)N(C)C)cc2)c1,2.16% [at 2.29 µM],–
COc1ccc(CNc2cc(-c3ccoc3)ncn2)c(OC)c1,3.4% [at 2.29 µM],–
COc1cccc(-c2noc(-c3cccnc3)n2)c1,–,15.8 µM (active)
CCN(CC)C(=O)CSc1nc2ccc(NC(=O)CSc3nnc(COc4ccccc4C)n3C)cc2s1,–,1.58 µM (active)
N=C(N)SCCc1ccc(CCSC(=N)N)cc1,12.5%,–
C=CCNc1nc(-c2ccc(Cl)cc2)cs1,–,22.4 µM (active)
O=C(O)c1ccccc1C(=O)Nc1cc2c(cc1Br)-c1ccccc1C2=O,-5.92% [at 11.4 µM],–
O=C(NC1CCCCCC1)c1cccs1,-4.04%,–
Cc1ccccc1OCC(=O)Nc1ccc(N2CCN(C(=O)C(C)C)CC2)c(Cl)c1,–,3.98 µM (active)
C[N+](C)(CCCOc1ccccc1)c1ccccc1,-28.1% [at 25.6 µM],–
OCCCCNCc1ccc(OCc2ccccc2Cl)cc1,15.7%,–
COc1cc(OC)c2nc(C)c3c(c2c1)N(c1ccc(O)cc1)CC3,-9.41%,–
O=C(c1cc(C(F)(F)F)cc(C(F)(F)F)c1)N1CCC2(CCN(Cc3nccs3)CC2)CC1,–,12.6 µM (active)
CN(C)Cc1ccccc1-c1nccc(NCc2cccs2)n1,13.4% [at 2.29 µM],–

Compound,"activity, negative = inhibition",AC50
COC(=O)Cc1cc(=O)n2[nH]c(C)c(-c3ccccc3)c2n1,3.63%,–
O=C(NC1CCCCC1)c1sc(=S)n2c1[nH]c(=O)c1ccccc12,–,0.2 µM (active)
N#CCCSC(=S)[C@H]1CCCC1=N,-3.69% [at 11.4 µM],–
O=C(O)C[C@H](Cc1ccccc1)C(=O)O,-7.58% [at 11.4 µM],–
COC(=O)c1nn(-c2ccc(OC)cc2)c(=O)cc1Oc1cccc(Cl)c1,-7.52%,–
CC(=O)NC(NC(C)=O)c1ccc(Br)cc1,-4.71%,–
CCCCOC(=O)NS(=O)(=O)c1sc(CC(C)C)cc1-c1ccc(Cn2c(CC)nc3c(C)cc(C)nc32)cc1,–,12.6 µM (active)
COc1ccc2[nH]cc(CCNc3ncncc3-c3ccccc3Cl)c2c1,–,0.2 µM (active)
Cc1nnc(-c2cnn(-c3ccccc3)c2N)n1Cc1ccncc1,–,14.1 µM (active)
O=C(C=C1SCCS1)/C=C/c1ccco1,6.81%,–
Cc1ccc(-n2ncc3c2ncn2nc(-c4ccco4)nc32)c(C)c1,-11.5%,–
CSC1=N/C(=C\c2ccc3c(c2)OCO3)C(=O)S1,-17.8%,–
Cc1cc(C)c(NC(=O)CSc2nnc(Cc3cccn3C)n2-c2ccc(F)cc2)c(C)c1,–,10 µM (active)
N[C@H](C(=O)O)[C@H](O)C(=O)O,1.98%,–
C#CCn1c(=O)c2c(ncn2C)n(C)c1=O,3.22%,–
CC1(C)C2([N+](=O)[O-])CN3CC1([N+](=O)[O-])CN(C2)C3c1ccccc1 (centres undefined),-20.9%,–
COc1cc(C)cc2c(-c3c(O)cc(O)c4c3C[C@H](C)N[C@@H]4C)cc(-c3cc(-c4c(O)cc(O)c5c4C[C@H](C)N[C@@H]5C)c4cc(C)cc(OC)c4c3O)c(O)c12,-22.5% [at 11.4 µM],–
Cc1c(NC(C)C)c(=O)n(-c2ccccc2)n1C,-9.77% [at 25.6 µM],–
COc1ccccc1CN1CC[C@@]2(CCCN(S(=O)(=O)c3ccccc3)C2)C1,-6.93%,–
Cc1cccc(OCC(=O)N/N=C\C=C\c2ccc3c(c2)OCO3)c1C,8.15%,–
S[C@@H]1CCCN(Cc2ccccc2)C1,-2.17% [at 11.4 µM],–
Cc1ccccc1CSc1nnc(-c2cccs2)n1Cc1ccco1,–,11.2 µM (active)
CC1(C)CC2(CCO1)OC(=O)CC2C(=O)NCCc1ccccc1 (centres undefined),-10.6%,–
Cc1ccc(NCC(=O)N/N=C/c2ccc(OC(=O)c3ccco3)cc2)cc1,–,8.91 µM (active)
